Assay outcomes: PubChem, National Center for Advancing Translational Sciences (NCATS)
A selection: hits, their analogues and other compounds. The true share with any hit is near 19%.
DT40 TDP1 no CPT = qHTS for Inhibitors of human tyrosyl-DNA phosphodiesterase 1 (TDP1): qHTS in cells in absence of CPT. DT40 Tdp1-/- hTDP1 cells, no CPT, ATP luminescence, 48 h. Potency, µM (highest dose often 46.2 µM), for the others: at the highest dose activity change, negative = growth inhibition, usual class: inhibitors. hit rate 15% among 420,000. AID 686978, 2013; also: potency is read from the fitted curve at half-maximal effect; nearly all actives have a fitted effect of over 55% in size
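Luminescent ATP content (CellTiter-Glo) served as the growth readout. Knockout chicken DT40 cells expressing human TDP1 were exposed to compounds without camptothecin for a minimum 48 hr at 37 °C.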
ELG1 DNA repair = qHTS screen for small molecules that inhibit ELG1-dependent DNA repair in human embryonic kidney (HEK293T) cells expressing luciferase-tagged ELG1. HEK293T ELG1-luciferase reporter, luminescence, 16 h; DNA damage induced by 5-fluorouridine. Potency, µM (top dose mostly 46.1 µM), for inactives: at the top dose activity change, negative = inhibition, usual class: inhibitors. hit rate 2.3% among 330,000; also: potency is read from the fitted curve at half-maximal effect; nearly all actives have a fitted effect of over 55% in size
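Quantitative HTS, concentration-response format. 2,000 cells/well co-treated with 5-fluorouridine and compound, 16 hr in 5% CO2 at 37 °C; ONE-Glo luminescence read after 30 min.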
TDP1 cell CPT = qHTS for Inhibitors of human tyrosyl-DNA phosphodiesterase 1 (TDP1): qHTS in cells in presence of CPT | AID 686979, 2013 | hit rate 12% among 420,000 | chicken DT40 Tdp1-/-;hTDP1 cells + 20 nM CPT, ATP luminescence, 48 h | Potency, µM (highest dose often 46.2 µM), without a hit: top-dose activity change, negative = growth inhibition, most hits filed as inhibitors; also: potency is read from the fitted curve at half-maximal effect; nearly all actives have a fitted effect of over 55% in size
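Chicken DT40 Tdp1-/- cells stably complemented with human TDP1 were seeded at 400 cells/well in medium containing 20 nM camptothecin, exposed to pin-transferred compounds, and grown at 37 °C for at least 48 hr. Viability was read as ATP luminescence.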
HT1080 IDH1KD tx = qHTS for induction of synthetic lethality in tumor cells producing 2HG: qHTS for the HT-1080-IDH1KD cell line. hit rate 2% among 360,000. Potency, µM (titrated, usually from 46.1 µM), inactives show at the top dose activity, negative = toxicity, usual class: cytotoxic. HT-1080 IDH1 knockdown viability, ATP luminescence, 48 h;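 also: potency is read from the fitted curve at half-maximal effect; 0% = DMSO wells and -100% = cell-free medium wells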
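IDH1KD HT-1080 cells, 750/well, RPMI + 5% FBS; compound pinned after 2 h settling; 48 h, 37 °C; CellTiter-Glo luminescence; % activity normalised to DMSO and no-cell wells; curves fitted, classed by r2 and efficacy.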
HT1080-NT tox = qHTS for induction of synthetic lethality in tumor cells producing 2HG: qHTS for the HT-1080-NT fibrosarcoma cell line; HT-1080-NT fibrosarcoma viability, CellTiter-Glo ATP luminescence, 48 h; Potency, µM (top dose mostly 46.1 µM), for inactives: top-dose activity, negative = less viability, usual class: cytotoxic; hit rate 1.6% among 360,000;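 also: NT is the 2HG producing partner of a matched IDH1 knockdown line; potency is read from the fitted curve at half-maximal effect; 0% = DMSO-treated cells and -100% = media-only wells without cells; nearly all actives have a fitted effect of over 55% in size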
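Viability of the 2HG-overproducing fibrosarcoma line after 48 hours of compound exposure at 37 degrees C was determined by luminescence with CellTiter-Glo, and concentration-effect curves were then fitted and categorized.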
IL1B secr inh = qHTS for Inhibitors of Inflammasome Signaling: IL-1-beta AlphaLISA Primary Screen; THP-1 LPS/ATP IL-1B secretion, AlphaLISA, 16 h; active compounds read low; activity change, % at 57.5 µM; hit rate 4.7% among 360,000; AID 743279, 2014; in the data active = activity change below about -50%; inconclusive = mostly about -30% to -49%
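Secreted IL-1B measured by AlphaLISA bead assay after 16 h compound exposure of THP-1 cells; compounds (final up to 57.5 uM) added 1 h before LPS (250 ng/mL) and ATP (1.25 mM) stimulation; lower signal means less secretion.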
* marks the source's active call; other numbers are inactive results; ? = inconclusive; / = no result given; ! = not confirmed by another sample; [ ] = remark or other dose. Unless noted, calls follow the shape of the dose curve; as a rule, active = well fitted curve in the direction sought with a large enough effect; inconclusive = small, poorly fitted or top-dose-only effect, or another doubt; inactive = no such curve, though single readings can be large; an effect the other way counts as inactive or inconclusive. Unless noted, % is scaled to controls: 0 for no effect and ±100 for the full control effect.

SMILES	DT40 TDP1 no CPT	ELG1 DNA repair	TDP1 cell CPT	HT1080 IDH1KD tx	HT1080-NT tox	IL1B secr inh
O=C(OCN1C(=O)c2ccccc2C1=O)c1cc(S(=O)(=O)N2CCOCC2)ccc1F	12%	17%	-3%	-17%	7%	-57*
O=C(CN1C(=O)CCS(=O)(=O)c2ccccc21)Nc1ccc(Cl)cc1	10%	-1%	-2%	2%	3%	0
COc1cccc(CN2CCC(C(=O)NC(C)c3cccc4ccccc34)CC2)c1 (stereo unspecified)	16µM*	/	23µM*	?	?	?
COc1ccc(Cl)c(Cn2c(NCc3ccco3)nc3c2c(=O)n(C)c(=O)n3C)c1	3.7µM*	?	4.6µM*	0%	-9%	9
Cn1c(-n2c(-c3ccco3)nc3ccccc3c2=O)nc2ccccc21	5.8µM*	?	3.7µM*	?	-22%	11
Cc1cc(C(N)=O)c2ccccc2n1	0%	-13%	1%	-9%	1%	16
O=C(Nc1cccc(Cl)c1)Nc1ccccc1C(=O)NCc1ccco1	18µM*	3%	18µM*	?	-22%	-53*
S=C(Nc1ccc(Br)cc1Cl)N1CCCC1	8%	-8%	19%	3%	3%	9
CCOC(=O)CSc1nc2ccc(NC(=O)COc3ccccc3C)cc2s1	-23%	/	-14%	/	/	/
Cc1cccc(N2CCN(C(=O)Cn3c(=O)c4cccn4c4ccc(F)cc43)CC2C)c1 (stereo unspecified)	18µM*	/	18µM*	/	/	/
COc1ccc2c3c([nH]c2c1)[C@H]1C[C@H]2[C@H](C[C@@H](O)[C@H](OC)[C@H]2C(=O)O)CN1CC3	?	-4%	?	?	?	-82*
CCCNC(=O)CN1C(=O)COc2ccc(S(=O)(=O)N3CC(C)CC(C)C3)cc21 (stereo unspecified)	-23%	3%	10%	-2%	0%	-3
Nc1cc2c3c(cccc3c1)C(=O)N(CCN1CCCC1)C2=O	1.2µM*	?	0.73µM*	?	21µM*	-99*
CCOC(=O)c1c(NC(=O)CSc2cccc[n+]2[O-])sc(C(=O)Nc2ccccc2)c1C	18µM*	?	?	-4%	-13%	?
COc1cccc(CNC(=O)CCc2ccc(OC)c(OC)c2)c1	-6%	-7%	13%	-2%	-3%	4
CC(=O)OCC1OC(n2c(Br)nc3c(=O)[nH]c(N)nc32)C(OC(C)=O)C1OC(C)=O (stereo unspecified)	22%	/	11%	/	/	/
Cn1nc(C(C)(C)C)cc1C(=O)N1CCC(C)(C(=O)NS(=O)(=O)C2CC2)C1 (stereo unspecified)	-16%	/	-19%	4%	?	5
CN1CCN(/C=N/c2sc3c(c2C#N)CCCCC3)CC1	?	?	?	-6%	1%	3
COc1ccc(S(=O)(=O)N2CCN(c3nn(C)c(=O)n(C)c3=O)CC2)cc1	16µM*	?	?	0%	3%	15
O=S(=O)(Nc1nc(CN2CCOCC2)nc2sc3c(c12)CCCC3)c1cc(F)ccc1F	-15%	1%	17%	-1%	-5%	29
Cc1ccc(CN2Cc3cccc4c3[C@@H](CC2=O)[C@H](O)[C@H](O)C4)cc1	-7%	10%	-3%	10%	8%	4
O=C(C[C@H]1C[C@H](C(=O)N2CCCCC2)[C@@]2(CCc3ccccc3)c3[nH]c4ccc(Cl)cc4c3CCN2C1=O)NCCN1CCOCC1	-3%	18%	-9%	1%	3%	21
CCCCCCCn1c2c(c(=N)c3ccccc31)CCC2	0.58µM*	4.1µM*	0.52µM*	12µM*	?	?
Cc1ccc(N2CCN(S(=O)(=O)c3ccc4oc(=O)ccc4c3)CC2)cc1Cl	-13%	1%	0%	1%	8%	-14
CCN(CC)CCN1C(=O)c2cccc3cc(N)cc(c23)C1=O	7.3µM*	25%	12µM*	33µM*	33µM*	-78*
SMILES	DT40 TDP1 no CPT	ELG1 DNA repair	TDP1 cell CPT	HT1080 IDH1KD tx	HT1080-NT tox	IL1B secr inh
COc1cc(C(=O)OCCCN(C)C)cc(OC)c1OC	-15%	10%	21%	17%	25%	-7
O=C(CSc1ncnc2sccc12)Nc1ccccc1F	-1%	2%	0%	-9%	4%	3
CCOC(=O)[C@H]1[C@H]2COc3ccc(OC)cc3[C@@H]2N2C(=O)CN(C)C(=O)[C@@]12C	-19%	12%	-8%	0%	0%	-8
CN(C)S(=O)(=O)c1ccc(Cl)c(NC(=O)CSc2nc3ccccc3c(=O)n2CCCN2CCOCC2)c1	26µM*	?	?	3%	1%	-5
CO[C@H]1CN(C)C(=O)c2ccc(NC(=O)C3CCC3)cc2OC[C@H](C)N(Cc2ccc(F)cc2)C[C@@H]1C	?	/	?	-1%	1%	-70*
COC(=O)c1cn(-c2ccccc2)nc1-c1ccncc1	-21%	0%	-10%	0%	-3%	-14
COc1ccccc1-c1c(C)nn2c(-c3ccccc3)cc(-c3ccccc3)nc12	-26%	/	-5%	/	/	/
O=C1OCCN1C(=O)[C@H]1[C@H](c2ccc([N+](=O)[O-])cc2)C(c2ccc(F)cc2)=NN1c1ccccc1	-24%	?	?	-28%	-14%	-51*
O=c1oc2c3c4c(cc2c2c1CCC2)OCCN4CCC3	?	-16%	18µM*	-20%	-12%	?
Cc1nc2ccccc2n1CCc1nc2c3ccccc3nc(=S)n2[nH]1	-21%	4%	-13%	4%	4%	33
O=C(CNc1ccc(C(F)(F)F)cc1)Nc1cccc(S(=O)(=O)N2CCCC2)c1	?	-19%	-25%	-20%	-10%	26
CN(C)C(=O)c1cccc(COc2ccc(N3C(N)=NC(N)=NC3(C)C)cc2Cl)c1	0.16µM*	/	0.018µM*	?	0.0082µM*	8
CCC(=O)Nc1cccc(-c2nc3ccccc3o2)c1	-13%	-21%	-14%	-10%	-1%	0
CC1=NN(c2ccccc2)C(=O)C1C(=S)SC1CC(=O)NC1=O (stereo unspecified)	29µM*	/	?	-13%	-2%	14
COc1ccc(NC(=O)CN2C(=O)CCn3nc(-c4cccn4C)cc32)cc1	8%	/	2%	/	/	/
O=C1C(=O)N(CCc2c[nH]c3ccccc23)C(c2cccnc2)/C1=C(/O)c1ccccc1 (stereo unspecified)	/	0%	/	/	/	/
